Data taken from the supplement of paper PMC6555819.

Columns and labels:
Assay in all cases: PBM binding z-score (relative to random genomic background probes); higher = stronger binding; sequences stand for … in GC…GCGATTGACAGCGTAGAATGAAGG
[1] = test system: FXR:RXRa (NR concentration 270 nM, RXRa partner concentration 90 nM)
Summary of the method: (§1)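 Binding z-scores take random background probes as their reference. They come from custom Agilent 4×180K protein-binding microarrays incubated 1 h with ligand-free nuclear receptor dimers, with antibodies against each partner (one per run) detecting binding. Scanned fluorescence was regression-normalized.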

[2] = test system: LXRa:RXRa (NR concentration 270 nM, RXRa partner concentration 90 nM)
Summary of the method: as §1

[3] = test system: LXRa homodimer (NR concentration 270 nM)
Summary of the method: as §1

[4] = test system: LXRb:RXRa (NR concentration 270 nM, RXRa partner concentration 90 nM)
Summary of the method: as §1

[5] = test system: LXRb homodimer (NR concentration 270 nM)
Summary of the method: as §1

[6] = test system: PPARa:RXRa (NR concentration 270 nM, RXRa partner concentration 90 nM)
Summary of the method: as §1

[7] = test system: PPARg:RXRa (NR concentration 180 nM, RXRa partner concentration 90 nM)
Summary of the method: as §1

[8] = test system: PPARg:RXRa 270nM:90nM, anti-RXR (NR concentration 270 nM, RXRa partner concentration 90 nM)
Summary of the method: as §1

[9] = test system: PPARg:RXRa 30nM:10nM, anti-RXR (NR concentration 30 nM, RXRa partner concentration 10 nM)
Summary of the method: as §1

[10] = test system: PPARg:RXRa 90nM:30nM, anti-RXR (NR concentration 90 nM, RXRa partner concentration 30 nM)
Summary of the method: as §1

[11] = test system: PPARg:RXRa DBDmut IVT, anti-RXR (DBD mutation: RXRa K156A/R161A, NR concentration 270 nM, RXRa partner concentration 90 nM)
Summary of the method: as §1

[12] = test system: PPARg:RXRa IVT, anti-PPARg (NR concentration 270 nM, RXRa partner concentration 90 nM)
Summary of the method: as §1

[13] = test system: PPARg DBDmut:RXRa IVT, anti-PPARg (DBD mutation: PPARg1 K132A/R137A, NR concentration 270 nM, RXRa partner concentration 90 nM)
Summary of the method: as §1

[14] = test system: PPARg DBDmut IVT, anti-PPARg (DBD mutation: PPARg1 K132A/R137A, NR concentration 270 nM)
Summary of the method: as §1

[15] = test system: PPARg homodimer (NR concentration 180 nM)
Summary of the method: as §1

[16] = test system: PXR:RXRa (NR concentration 270 nM, RXRa partner concentration 90 nM)
Summary of the method: as §1

[17] = test system: PXR homodimer (NR concentration 270 nM)
Summary of the method: as §1

[18] = test system: RARa:RXR (NR concentration 270 nM, RXRa partner concentration 90 nM)
Summary of the method: as §1

[19] = test system: RARa homodimer (NR concentration 270 nM)
Summary of the method: as §1

[20] = test system: RARb:RXRa (NR concentration 270 nM, RXRa partner concentration 90 nM)
Summary of the method: as §1

Sequence | PBM binding z-score [1] | PBM binding z-score [2] | PBM binding z-score [3] | PBM binding z-score [4] | PBM binding z-score [5] | PBM binding z-score [6] | PBM binding z-score [7] | PBM binding z-score [8] | PBM binding z-score [9] | PBM binding z-score [10] | PBM binding z-score [11] | PBM binding z-score [12] | PBM binding z-score [13] | PBM binding z-score [14] | PBM binding z-score [15] | PBM binding z-score [16] | PBM binding z-score [17] | PBM binding z-score [18] | PBM binding z-score [19] | PBM binding z-score [20]
TCTGCTAGGTCAACGATGGTCAGCTTATCTGCTA | 3.6 | 2.98 | -0.083 | 1.77 | -0.302 | 3.38 | 2.43 | 3.06 | 2.06 | 2.59 | 4.15 | 4.27 | 2.31 | 1.16 | 0.812 | 1.76 | -0.682 | 2.5 | -0.672 | 4.22
GCTCGGAGGACAAGGTCAAAGCTTTGTCCGTAGA | 4.6 | 3.98 | 0.466 | 3.14 | 0.0189 | 4.19 | 2.56 | 3.57 | 0.553 | 2.47 | 0.217 | 2.07 | -1.59 | -1.02 | 1.34 | 3.51 | 0.43 | 3.77 | -0.688 | 4.08
CCTTACGGGTCACGAGGTAATAGCACGACGAGCG | 6.82 | 4.16 | -0.00739 | 3.79 | 0.00142 | 5.93 | 7.12 | 6.63 | 3.83 | 5.54 | 4.44 | 5.5 | 3.05 | 1.21 | 4.14 | 4.07 | 0.0228 | 5.59 | 1.16 | 4.46
GCTGCTATGTCAACTGATGGTCAGCTAAAGCTCG | -0.296 | -0.497 | -0.849 | -0.37 | -0.729 | -0.283 | -0.143 | -0.387 | -0.655 | -0.456 | 0.616 | -0.0594 | -1.42 | -1.27 | -1.18 | -0.32 | -0.913 | -0.149 | -1.19 | 0.753
ACTAGCAGGGCAAGGGTCACTCAAGATTAGTCCG | 2.88 | 2.84 | 0.175 | 2.76 | -0.693 | 4.79 | 8.91 | 7.48 | 7.19 | 7.64 | 2.1 | 4.69 | -0.137 | -0.877 | 1.91 | 3.4 | -0.121 | 4.49 | 0.318 | 3.46
CCTTGCGGGTCACGAGGTTATAGCACGACGAGCG | 6.38 | 4.25 | 0.382 | 3.71 | -0.139 | 5.87 | 7.48 | 6.95 | 4.06 | 5.86 | 5.74 | 6.59 | 3.45 | 2.14 | 3.48 | 4.41 | 0.214 | 6.01 | 0.851 | 4.47
TCTGCTAGGTCAATTGGTCAGCTAACGAGCTGCC | 2.99 | 2.31 | -0.37 | 1.44 | 0.648 | 3.04 | 1.76 | 2.76 | 1.64 | 2.31 | 3.71 | 3.87 | 1.29 | 0.854 | 2.37 | 0.895 | -0.774 | 1.87 | -0.436 | 3.79
ACTAGTTGGTCAGCTGAGGCCACACACAATTCGG | 0.531 | -0.313 | -0.2 | -0.129 | -0.143 | -0.0104 | 0.761 | -0.157 | -0.382 | -0.207 | 0.674 | 0.964 | 0.862 | 0.728 | 0.0249 | 1.11 | -0.242 | 1 | -0.472 | 1.13
TCTTGTAGATCAATAAAGGTTAAGAAAGTGCGCT | 1.03 | 4.33 | 0.774 | 2.36 | 0.274 | 2.32 | 0.49 | 2.26 | 2.99 | 2.82 | 2.1 | 1.29 | 0.661 | 1.24 | 1.33 | 3.04 | 0.584 | 2.3 | 1.6 | 1.53
CCTACTGGGCCATCAGGTCGTTGATATCAACGTT | -0.00658 | -0.372 | -0.231 | -0.0218 | -0.541 | 0.992 | 1.22 | 2.22 | 0.274 | 1.41 | 4.23 | 4.12 | -0.38 | -0.752 | 0.382 | 0.0795 | -0.323 | 0.272 | -0.616 | 0.569
CCGACTGGGGCAAGGTTACAATAACGCACAGCCA | 0.137 | 0.576 | -0.19 | 0.492 | -1.15 | 1.94 | 3 | 2.86 | 1.2 | 2.36 | 3.2 | 3.29 | -0.578 | -1.14 | 0.441 | 0.333 | -0.113 | 0.945 | 0.189 | 1.38
CCTAGCAGGCCAGGGTCATTCAAGCATTTCGCTT | 2.69 | 2.29 | -0.0917 | 2.54 | -0.65 | 3.66 | 0.697 | 1.82 | -0.631 | 0.991 | 0.315 | 0.694 | -0.751 | -1.91 | 1.59 | 3.11 | -0.0887 | 3.29 | -0.222 | 2.57
GATACATGGTCAGCTAGAGGCCAGAGTATGGAAA | -0.242 | -0.822 | -0.541 | -0.77 | -1.11 | -0.488 | 0.533 | -0.14 | -0.161 | -0.183 | -0.61 | 0.0448 | -1.36 | -0.885 | -0.578 | -0.344 | -0.0734 | -0.157 | -0.619 | 0.819
GGAACGAGGGCAAAGTTAATAGCATCTGTCGACG | 1.04 | 0.812 | -0.00751 | 0.878 | -0.23 | 3.62 | 5.8 | 6.25 | 4.67 | 6.67 | 4 | 4.19 | 0.116 | -0.54 | 0.877 | 1.19 | 0.225 | 1.24 | 0.00739 | 2.55
GCTATTATTTGAAAGGGCAACCGAATGATTCTCG | 0.306 | 0.97 | 1.37 | 0.925 | 0.441 | 1.08 | 0.626 | 1.41 | 0.637 | 0.844 | 0.681 | 0.479 | 0.791 | 0.619 | 1.8 | 0.697 | 1.02 | 1.07 | 2.43 | 2.09
CGTCAAAGTTTAAGGTAACGTAACAGAAAGCAGC | 0.503 | 0.447 | -0.218 | 0.466 | -0.063 | 0.794 | 0.72 | 1.11 | 0.465 | 0.749 | -0.15 | 0.591 | 0.678 | -0.068 | 0.325 | 0.369 | 0.0704 | 0.975 | 0.46 | 2.12
TCTTGTAGATCTGCAGGTTAAGAAAGCTGGCCAA | 0.0261 | 0.396 | -0.113 | 0.457 | -0.445 | 0.515 | -0.788 | 1.01 | 2.56 | 1.89 | 1.64 | -0.0995 | -0.0196 | -0.962 | -0.597 | 0.206 | -0.0786 | 0.383 | -0.894 | 0.204
TCATATAGGCAATACAGGTGAAAGTCGGCATCTA | 1.06 | 0.731 | 0.422 | 0.906 | -0.3 | 1.3 | 0.823 | 1.91 | 3.62 | 2.85 | 2.91 | 1.7 | 0.893 | 0.339 | 0.723 | 0.419 | 0.292 | 0.707 | 0.869 | 0.192
CAGCCTAGGTCAGGGCCAGTATCGGAGGAACGTT | 1.55 | 0.907 | -0.258 | 0.354 | -1.03 | 1.91 | 0.418 | 0.759 | -0.713 | 0.129 | 1.72 | 1.55 | -1.42 | -1.35 | 0.632 | 0.107 | -1.08 | 0.761 | -0.159 | 3.54
